The panel holds about 79,000 compounds, 15% with a hit somewhere; the sample as a whole holds those more often. Values without a mark were called inactive. The source made the active and inactive calls. Rule as the data show it: active = growth inhibition above about 70%; inactive = the rest.
Assay: NCI Yeast Anticancer Drug Screen. Data for the rad14 strain (AID 159);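 also: 0% = growth of vehicle-treated control cultures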
Conditions: S. cerevisiae rad14 strain growth inhibition, active compounds read high
Procedure: Growth inhibition of yeast strains with defined genetic alterations is measured as a screen for potential anti-cancer activity. Selected strains with alterations in DNA damage repair or cell cycle control were exposed to compounds and growth inhibition was measured relative to vehicle treated controls. The strain used in this assay is rad14

Compound | growth inhibition (at 1.2 µM) | growth inhibition (at 3.7 µM) | growth inhibition (at 11.0 µM) | growth inhibition (at 33.0 µM) | growth inhibition (at 100.0 µM)
Cc1cccc2c(NCCCN(C)C)c3c([N+](=O)[O-])ccc(C)c3nc12 | 98% (active) | 98% (active) | 99% (active) | 99% (active) | 98% (active)
O=C1C(=C2CCCC2)CCC1CN1CCCCC1 (stereo not given) | 10% | 10% | 29% | 57% | 94% (active)
Cc1cccc(C)c1NC(=O)C(C#N)C1=C(Cl)C(=O)c2ccccc2C1=O (stereo not given) | -2% | 88% (active) | 98% (active) | 98% (active) | 97% (active)
CCCC/C=C1\CCC(CN2CCCC2)C1=O (stereo not given) | 28% | 44% | 66% | 82% (active) | 93% (active)
O=[N+]([O-])c1cc(Cl)ccc1S(=O)(=O)c1ccc(Cl)cc1[N+](=O)[O-] | -15% | -11% | 25% | 88% (active) | 81% (active)
Cc1cccc(/C=N/NC(=S)NC2CCCCC2)n1 | -7% | -15% | -11% | 28% | 26%
CC(=O)Oc1ccc2c(c1)Cc1cc(N3C(=O)C=CC3=O)ccc1-2 | 10% | 25% | 61% | 98% (active) | 97% (active)
CC(/C=C/c1ccc([N+](=O)[O-])o1)=N/N1CC(CN2CCOCC2)OC1=O (stereo not given) | 4% | 10% | 55% | 90% (active) | 99% (active)
